According to PubChem BioAssay (NCATS):
Records with an inconclusive call do not appear. The source made the active and inactive calls. Calls follow the shape of the dose curve; as a rule, active = well fitted curve in the direction sought with a large enough effect; inconclusive = small, poorly fitted or top-dose-only effect, or another doubt; inactive = no such curve, though single readings can be large; an effect the other way counts as inactive or inconclusive.

Experiments:
[1] = target: Luciferin 4-monooxygenase (Photinus pyralis) (UniProt P08659); assay: Biochemical firefly luciferase enzyme assay for NPC (AID 624030);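 also: purified P. pyralis luciferase at 10 nM with luciferin and ATP substrate; nearly all actives have a fitted effect of over 70% in size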
Luciferin 4-monooxygenase (Photinus pyralis), sequence (P08659 whole entry, looked up): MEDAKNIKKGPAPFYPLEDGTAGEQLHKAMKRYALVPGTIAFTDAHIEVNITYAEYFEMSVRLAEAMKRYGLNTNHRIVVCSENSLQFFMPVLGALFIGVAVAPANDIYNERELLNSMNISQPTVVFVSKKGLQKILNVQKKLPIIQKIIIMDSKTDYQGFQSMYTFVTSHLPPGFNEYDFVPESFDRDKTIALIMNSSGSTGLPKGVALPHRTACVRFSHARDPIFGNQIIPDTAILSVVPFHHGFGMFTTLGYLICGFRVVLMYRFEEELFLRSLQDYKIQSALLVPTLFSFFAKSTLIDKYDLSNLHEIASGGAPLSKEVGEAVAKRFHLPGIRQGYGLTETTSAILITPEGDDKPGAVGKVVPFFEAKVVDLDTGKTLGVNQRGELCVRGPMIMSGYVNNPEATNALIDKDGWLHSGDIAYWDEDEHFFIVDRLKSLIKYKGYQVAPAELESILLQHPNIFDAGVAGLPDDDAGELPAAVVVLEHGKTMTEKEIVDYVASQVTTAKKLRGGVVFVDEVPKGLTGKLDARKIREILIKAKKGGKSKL
Method in brief: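 Purified P. pyralis luciferase at 10 nM in 50 mM Tris Acetate (final), luminescence read within 5 minutes of enzyme addition to compounds. Activity normalised to PTC124 versus DMSO; concentration-response curves classed by r2, magnitude and activity.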

[2] = S16 Schwann cell PMP22 intronic element firefly luciferase assay (AID 624032); also: nearly all actives have a fitted effect of over 30% in size; also: potency is read from the fitted curve at half-maximal effect
Method in brief: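 Rat S16 Schwann cells stably carrying firefly luciferase driven by a PMP22 intronic element, in 10% FBS, treated 24 h at 37 C. ONE-Glo luminescence normalized to PTC124 control and DMSO (0%); curves classed by r2, magnitude and activity.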

[3] = system: 3D7; assay: qHTS profiling for inhibitors of Plasmodium falciparum proliferation (AID 504749); also: nearly all actives have a fitted effect of over 60% in size; also: potency is read from the fitted curve at half-maximal effect; conditions: P. falciparum in erythrocytes, SYBR Green DNA, 72 h; series mostly up to 12.8 µM
Method in brief: (§1)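 Readout was DNA-dye fluorescence from lysed cultures, ex 485/em 535 nm. Parasitized red cells had grown 72 h with compound; data scaled between 0.29 uM artemisinin and DMSO wells and corrected using vehicle-only plates.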

[4] = system: ATS189; assay: as above; conditions: P. falciparum in erythrocytes, SYBR Green DNA, 72 h; series mostly up to 12.8 µM
Method in brief: as §1

[5] = system: ATS95; assay: as above; conditions: P. falciparum in erythrocytes, SYBR Green DNA, 72 h; series mostly up to 12.8 µM
Method in brief: as §1

[6] = system: CP192; assay: as above; conditions: P. falciparum in erythrocytes, SYBR Green DNA, 72 h; series mostly up to 12.8 µM
Method in brief: as §1

[7] = system: CP238; assay: as above; conditions: P. falciparum in erythrocytes, SYBR Green DNA, 72 h; series mostly up to 12.8 µM
Method in brief: as §1

[8] = system: CP247; assay: as above; conditions: P. falciparum in erythrocytes, SYBR Green DNA, 72 h; series mostly up to 12.8 µM
Method in brief: as §1

[9] = system: CP252; assay: as above; conditions: P. falciparum in erythrocytes, SYBR Green DNA, 72 h; series mostly up to 12.8 µM
Method in brief: as §1

[10] = system: CP268; assay: as above; conditions: P. falciparum in erythrocytes, SYBR Green DNA, 72 h; series mostly up to 12.8 µM
Method in brief: as §1

[11] = system: Dd2; assay: as above; conditions: P. falciparum in erythrocytes, SYBR Green DNA, 72 h; series mostly up to 12.8 µM
Method in brief: as §1

[12] = system: ECU; assay: as above; conditions: P. falciparum in erythrocytes, SYBR Green DNA, 72 h; series mostly up to 12.8 µM
Method in brief: as §1

[13] = system: ICS; assay: as above; conditions: P. falciparum in erythrocytes, SYBR Green DNA, 72 h; series mostly up to 12.8 µM
Method in brief: as §1

[14] = system: N140; assay: as above; conditions: P. falciparum in erythrocytes, SYBR Green DNA, 72 h; series mostly up to 12.8 µM
Method in brief: as §1

[15] = system: P93_24; assay: as above; conditions: P. falciparum in erythrocytes, SYBR Green DNA, 72 h; series mostly up to 12.8 µM
Method in brief: as §1

[16] = system: PC15; assay: as above; conditions: P. falciparum in erythrocytes, SYBR Green DNA, 72 h; series mostly up to 12.8 µM
Method in brief: as §1

[17] = system: PC49; assay: as above; conditions: P. falciparum in erythrocytes, SYBR Green DNA, 72 h; series mostly up to 12.8 µM
Method in brief: as §1

[18] = system: TAB109; assay: as above; conditions: P. falciparum in erythrocytes, SYBR Green DNA, 72 h; series mostly up to 12.8 µM
Method in brief: as §1

[19] = system: TAB165; assay: as above; conditions: P. falciparum in erythrocytes, SYBR Green DNA, 72 h; series mostly up to 12.8 µM
Method in brief: as §1

[20] = system: 7G8; assay: as above; conditions: P. falciparum in erythrocytes, SYBR Green DNA, 72 h; series mostly up to 12.8 µM
Method in brief: as §1

Measured: Potency

C[C@@H]1Cc2ccccc2N1NC(=O)c1ccc(Cl)c(S(N)=O)c1 (some centres not stated)
active: [2] 3.46 µM
not listed: [20]
inactive: all other assays above

NS(=O)(=O)c1cc2c(cc1C(F)(F)F)N[C@H](Cc1ccccc1)NS2(=O)=O
inactive: all assays above

NC(=O)c1ccc[n+]([C@@H]2O[C@H](COP(=O)([O-])OP(=O)(O)OC[C@H]3O[C@@H](n4cnc5c(N)ncnc54)[C@@H](O)[C@@H]3O)[C@@H](O)[C@@H]2O)c1
inactive: all assays above

CCC[C@@H]1O[C@@H]2C[C@@H]3[C@H]4CCC5=CC(=O)C=C[C@@]5(C)[C@H]4[C@H](O)C[C@@]3(C)[C@@]2(C(=O)CO)O1
active: [3] 7.94 µM | [20] 4.47 µM | [4] 7.08 µM | [8] 8.91 µM | [9] 11.2 µM | [11] 12.6 µM | [12] 7.08 µM | [13] 6.31 µM | [15] 8.91 µM | [18] 7.94 µM | [19] 11.2 µM
inactive: [1] | [2] | [10]

C[C@H](C(=O)O)c1cccc(Oc2ccccc2)c1
not listed: [20]
inactive: all other assays above

CC(=O)C[C@H](c1ccc([N+](=O)[O-])cc1)c1c(O)c2ccccc2oc1=O
inactive: all assays above

CN1CCN([C@@H](c2ccccc2)c2ccc(Cl)cc2)CC1
active: [20] 3.16 µM | [13] 3.16 µM
not listed: [4] | [5] | [10] | [11] | [15] | [19]
inactive: all other assays above

NCc1ccccc1CC(=O)N[C@@H]1C(=O)N2C(C(=O)O)=C(CSc3nnnn3CC(=O)O)CS[C@@H]12
inactive: all assays above

NC(=O)N[C@H]1NC(=O)NC1=O
not listed: [3]
inactive: all other assays above

CN(C/C=C\c1ccccc1)Cc1cccc2ccccc12
active: [13] 11.2 µM
not listed: [2] | [20]
inactive: all other assays above

CO[C@]1(NC(=O)C2SC(=C(C(N)=O)C(=O)O)S2)C(=O)N2C(C(=O)O)=C(CSc3nnnn3C)CS[C@H]21 (some centres not stated)
not listed: [15]
inactive: all other assays above

CC[C@H](Cc1c(I)cc(I)c(N)c1I)C(=O)O
not listed: [2]
inactive: all other assays above

C=CCOc1ccccc1OC[C@H](O)CNC(C)C
not listed: [11] | [19]
inactive: all other assays above

CC(=O)OCC(=O)[C@@]1(O)[C@H](C)C[C@@H]2[C@H]3CCC4=CC(=O)C=C[C@]4(C)[C@]3(F)[C@@H](O)C[C@@]21C
inactive: all assays above

O=C(O)[C@@H](O)[C@@H](O)[C@@H](O[C@H]1O[C@@H](CO)[C@@H](O)[C@@H](O)[C@@H]1O)[C@@H](O)CO
inactive: [1]

CC(C)NC[C@H]1CCc2cc(CO)c([N+](=O)[O-])cc2N1
not listed: [1]
inactive: all other assays above

O=C(O)[C@@H](O)[C@@H](O)[C@@H](O)[C@@H](O)C(=O)O (tested in a mixture with another compound)
inactive: [1]

OCCN1CCN(CCC=C2c3ccccc3Sc3ccc(Cl)cc32)CC1
active: [20] 3.16 µM | [11] 3.98 µM | [13] 4.47 µM
inactive: [1] | [2] | [7] | [10]

CNC[C@H](O)c1ccc(OC(=O)C(C)(C)C)c(OC(=O)C(C)(C)C)c1
not listed: [2] | [13] | [16] | [20]
inactive: all other assays above

Clc1ccc(CC[C@H](Cn2ccnc2)Sc2c(Cl)cccc2Cl)cc1
inactive: [1]
active: [20] 0.891 µM | [11] 3.55 µM | [12] 3.55 µM | [13] 1.41 µM | [14] 3.16 µM | [15] 2.24 µM | [19] 1.26 µM

Cc1nccn1C[C@@H]1CCc2c(c3ccccc3n2C)C1=O
inactive: [1]

COC(=O)C1=C(C)NC(C)=C(C(=O)OC(C)C)[C@H]1c1cccc2nonc12
active: [20] 3.16 µM | [13] 3.55 µM | [14] 3.16 µM
inactive: [6] | [7] | [11] | [15] | [16] | [17]

CC1(C)O[C@H]2C[C@@H]3[C@H]4CCC5=CC(=O)CC[C@@]5(C)[C@]4(F)[C@@H](O)C[C@@]3(C)[C@@]2(C(=O)CCl)O1
active: [3] 3.98 µM | [20] 1.58 µM | [4] 3.55 µM | [5] 1.58 µM | [8] 3.98 µM | [9] 3.55 µM | [13] 0.891 µM | [14] 2.51 µM | [15] 3.55 µM | [16] 3.55 µM | [18] 1.41 µM | [19] 3.16 µM
inactive: [1] | [2] | [12] | [17]

NC[C@@H]1O[C@H](O[C@H]2[C@H](O)[C@H](O[C@@H]3O[C@H](CO)[C@@H](O)[C@H](N)[C@@H]3O)[C@@H](N)C[C@H]2N)[C@@H](O)[C@H](O)[C@@H]1O
inactive: all assays above
